According to PubChem BioAssay AID1159580 (chemical genetic matrix, 2015):
Values joined by “and” are separate entries in the source; they are usually repeats but may differ in a detail not shown here. Identical values can stand only once. Hit rate of the full screen: of about 5,500 compounds, about 2,000 (36%) were called active. Inconclusive results (about 18%) are left out. Rule as the data show it: active = normalized growth mostly below about 0.91 (no sharp cut-off); inconclusive = no clear call, values can overlap the other calls; inactive = mostly above about 0.92. The list shows a part of the results.

Test: chemical genetic growth profiling, strain panel (AID 1159580);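 also: tested at 20 µM; growth read once vehicle control cultures reached saturation at 30 °C; 1 = growth at the plate median or of vehicle wells; lower values mean less growth of the strain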
Conditions: S. cerevisiae deletion strains, growth OD

Measured: normalized growth

COc1cc(-c2coc3cc(OC)c(OC)c(OC)c3c2=O)cc(OC)c1OC
inactive: locus YAL013W, strain DEP1, stronger effect = lower value 0.994 | locus YAL021C, strain ccr4, stronger effect = lower value 1 | locus YAL026C, strain drs2, stronger effect = lower value 1.01 | locus YAL030W, strain snc1, stronger effect = lower value 1.01 | locus YBL061C, strain skt5, stronger effect = lower value 0.996 | locus YBR009C, strain hhf1, stronger effect = lower value 0.993 | locus YBR021W, strain FUR4, stronger effect = lower value 1.02 | locus YBR023C, strain chs3, stronger effect = lower value 0.991 | locus YBR171W, strain sec66, stronger effect = lower value 0.99 | locus YBR229C, strain ROT2, stronger effect = lower value 1 | locus YBR231C, strain swc5, stronger effect = lower value 0.969 | locus YBR279W, strain paf1, stronger effect = lower value 1.01 | locus YCL011C, strain gbp2, stronger effect = lower value 1 | locus YCL016C, strain dcc1, stronger effect = lower value 0.987 | locus YCL029C, strain bik1, stronger effect = lower value 0.973 | locus YCL061C, strain MRC1, stronger effect = lower value 1.01 | locus YCL069W, strain vba3, stronger effect = lower value 1.01 | locus YCR088W, strain abp1, stronger effect = lower value 1.01 | locus YDL005C, strain med2, stronger effect = lower value 0.996 | locus YDL035C, strain GPR1, stronger effect = lower value 1.03 | locus YDL040C, strain nat1, stronger effect = lower value 0.995 | locus YDL074C, strain BRE1, stronger effect = lower value 1.02 | locus YDL101C, strain DUN1, stronger effect = lower value 0.981 | locus YDL185W, strain tfp1, stronger effect = lower value 0.968 | locus YDL192W, strain arf1, stronger effect = lower value 1.03 | locus YDR001C, strain nth1, stronger effect = lower value 0.999 | locus YDR069C, strain doa4, stronger effect = lower value 1.01 | locus YDR101C, strain arx1, stronger effect = lower value 1.06 | locus YDR137W, strain rgp1, stronger effect = lower value 1.01 | locus YDR159W, strain sac3, stronger effect = lower value 0.947 | locus YDR162C, strain NBP2, stronger effect = lower value 1.03 | locus YDR195W, strain ref2 0.963 | locus YDR297W, strain sur2, stronger effect = lower value 1.01 | locus YDR318W, strain mcm21, stronger effect = lower value 0.993 | locus YDR334W, strain swr1, stronger effect = lower value 0.994 | locus YDR335W, strain msn5, stronger effect = lower value 1 | locus YDR388W, stronger effect = lower value 0.985 | locus YDR392W, strain spt3, stronger effect = lower value 0.888 | locus YDR502C, strain sam2, stronger effect = lower value 0.985 | locus YEL003W, strain gim4, stronger effect = lower value 0.992 | locus YEL037C, strain rad23, stronger effect = lower value 1 | locus YEL061C, strain CIN8 (second series), stronger effect = lower value 1 | locus YEL061C, strain CIN8, stronger effect = lower value 0.994 | locus YER015W, strain faa2, stronger effect = lower value 1 | locus YER016W, strain bim1, stronger effect = lower value 0.999 | locus YER110C, stronger effect = lower value 0.968 | locus YER111C, strain swi4, stronger effect = lower value 0.989 | locus YER155C, strain BEM2 (second series), stronger effect = lower value 0.968 | locus YER155C, strain BEM2, stronger effect = lower value 0.984 | locus YER167W, strain BCK2, stronger effect = lower value 1 | locus YFR010W, strain ubp6, stronger effect = lower value 0.996 | locus YGL078C, strain dbp3, stronger effect = lower value 0.975 | locus YGL086W, strain mad1, stronger effect = lower value 1.01 | locus YGL167C, strain pmr1, stronger effect = lower value 1 | locus YGL173C, strain kem1, stronger effect = lower value 1 | locus YGL227W, strain vid30, stronger effect = lower value 0.99 | locus YGL240W, strain doc1, stronger effect = lower value 0.987 | locus YGL248W, strain PDE1, stronger effect = lower value 0.965 | locus YGL253W, strain hxk2, stronger effect = lower value 0.996 | locus YGR135W, strain pre9, stronger effect = lower value 0.952 | locus YGR252W, strain gcn5, stronger effect = lower value 1.01 | locus YHR013C, strain ard1, stronger effect = lower value 0.996 | locus YHR027C, strain rpn1, stronger effect = lower value 0.997 | locus YHR030C, strain SLT2, stronger effect = lower value 0.997 and 1.06 | locus YHR079C, strain IRE1 (second series), stronger effect = lower value 0.992 | locus YHR079C, strain IRE1, stronger effect = lower value 1.02 | locus YHR094C, strain hxt1, stronger effect = lower value 1 | locus YHR129C, strain ARP1, stronger effect = lower value 0.996 | locus YHR142W, strain chs7, stronger effect = lower value 0.994 | locus YHR200W, strain rpn10, stronger effect = lower value 1.01 | locus YIL066C, strain RNR3, stronger effect = lower value 1 | locus YIL073C, strain SPO22, stronger effect = lower value 0.921 | locus YIL125W, strain kgd1, stronger effect = lower value 1.01 | locus YIR030C, strain dcg1, stronger effect = lower value 0.989 | locus YJL092W, strain hpr5, stronger effect = lower value 1.01 | locus YJL095W, strain BCK1 (second series), stronger effect = lower value 1 | locus YJL095W, strain BCK1, stronger effect = lower value 0.986 and 1.07 | locus YJL115W, strain asf1, stronger effect = lower value 1 | locus YJL129C, strain trk1, stronger effect = lower value 0.988 | locus YJL134W, strain LCB3, stronger effect = lower value 1 | locus YJL154C, strain vps35, stronger effect = lower value 0.99 | locus YJL164C, strain tpk1, stronger effect = lower value 1 | locus YJL166W, strain qcr8, stronger effect = lower value 0.999 | locus YJL168C, strain set2, stronger effect = lower value 0.993 | locus YJL187C, strain SWE1 (second series), stronger effect = lower value 0.968 | locus YJR043C, strain POL32, stronger effect = lower value 1.04
